Screens (PubChem BioAssay)
G9a inh: G9a (human) methyltransferase inhibition; Q96KQ7; G9a H3K9 monomethylation, AlphaScreen, 2 h; Potency, µM (titrated, usually from 102 µM), inactives show top-dose activity, negative = inhibition, hits mostly inhibitors; 8.8% of 350,000 active; AID 504332; also: % is scaled to controls: 0 for no effect and ±100 for the full control effect; nearly all actives have a fitted effect of over 75% in size
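G9a (20 nM) preincubated 15 min RT with compounds, then 500 nM biotinylated H3K9 peptide and 20 uM SAM added; 2 h RT reaction. Monomethyl-H3K9 product detected by AlphaScreen with anti-H3K9me1 antibody, streptavidin donor and anti-rabbit IgG acceptor beads.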
JMJD2A Tudor: JMJD2A Tudor domain (human) inhibition; AlphaScreen JMJD2A-Tudor / H3K4me3 peptide binding; Potency, µM (top dose mostly 114 µM), without a hit: at the top dose activity change, negative = inhibition, actives largely listed as inhibitors; O75164; 4.4% of 390,000 active; also: % is scaled to controls: 0 for no effect and ±100 for the full control effect; nearly all actives have a fitted effect of over 50% in size
Target sequence (O75164 whole entry, looked up, the tested form may be a part): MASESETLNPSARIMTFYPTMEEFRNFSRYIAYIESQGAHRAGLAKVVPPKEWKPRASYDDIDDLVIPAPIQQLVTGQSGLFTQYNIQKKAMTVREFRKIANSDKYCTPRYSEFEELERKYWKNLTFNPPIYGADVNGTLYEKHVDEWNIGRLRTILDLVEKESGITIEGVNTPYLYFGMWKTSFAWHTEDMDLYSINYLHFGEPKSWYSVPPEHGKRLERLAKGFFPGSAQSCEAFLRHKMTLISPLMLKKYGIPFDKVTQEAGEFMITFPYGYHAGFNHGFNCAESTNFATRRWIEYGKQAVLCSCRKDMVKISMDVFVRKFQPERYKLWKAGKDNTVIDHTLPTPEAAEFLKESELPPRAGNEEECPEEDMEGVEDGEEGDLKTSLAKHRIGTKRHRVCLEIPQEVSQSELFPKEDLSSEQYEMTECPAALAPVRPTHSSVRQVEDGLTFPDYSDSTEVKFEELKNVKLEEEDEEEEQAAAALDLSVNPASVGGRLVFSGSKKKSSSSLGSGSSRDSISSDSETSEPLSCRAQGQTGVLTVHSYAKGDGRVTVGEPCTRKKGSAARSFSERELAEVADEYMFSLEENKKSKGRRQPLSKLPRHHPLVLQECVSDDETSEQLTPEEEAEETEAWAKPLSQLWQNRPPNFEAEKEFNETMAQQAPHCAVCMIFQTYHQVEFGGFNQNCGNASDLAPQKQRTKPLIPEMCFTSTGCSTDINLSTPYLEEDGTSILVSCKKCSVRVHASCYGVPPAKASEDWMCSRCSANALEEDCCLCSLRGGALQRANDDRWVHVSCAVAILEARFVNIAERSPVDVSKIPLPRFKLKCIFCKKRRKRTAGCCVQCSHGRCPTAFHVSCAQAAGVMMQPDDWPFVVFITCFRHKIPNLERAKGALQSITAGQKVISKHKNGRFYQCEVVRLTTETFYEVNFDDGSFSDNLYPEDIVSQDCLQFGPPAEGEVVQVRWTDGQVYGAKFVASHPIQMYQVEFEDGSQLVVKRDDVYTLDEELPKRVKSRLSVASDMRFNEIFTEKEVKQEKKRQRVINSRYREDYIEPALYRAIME
HP1b chromo inh: blocks HP1-beta chromodomain binding to methylated histone tails | P83916 | AID 540317 | AlphaScreen HP1-beta / biotin-H3K9me3 peptide binding | 0.56% of 390,000 active | Potency, µM (titrated, usually from 114 µM), without a hit: at the top dose activity change, negative = inhibition, usual class: inhibitors; also: nearly all actives have a fitted effect of over 70% in size
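AlphaScreen: HP1-beta (50 nM) preformed 30 min with biotin-H3(1-18)K9me3 peptide (50 nM) in PBS pH 7.4, 0.01% Tween-20. Compound added for 30 min at RT, then streptavidin donor/nickel chelate acceptor beads (10 ug/mL) for 30 min.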
PLK1 PBD inh: PLK1 (human) polo-box domain binding inhibition; Potency, µM, without a hit: max response, negative = inhibition, actives largely listed as inhibitors; P53350; AID 720504; 2.8% of 360,000 active; Plk1 PBD binding of FITC phosphopeptide, fluorescence polarization; also: series mostly up to about 57 µM; % is scaled to controls: 0 for no effect and ±100 for the full control effect; nearly all actives have a fitted effect of over 65% in size
Sfp PPTase inh: blocks B. subtilis Sfp PPTase activity | Q9F4F7 | Biochemical Sfp PPTase activity, qHTS | Potency, µM, inactives show largest response in the series, negative = inhibition, usual class: inhibitors | 3.5% of 310,000 active | AID 1490;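 also: the enzyme is Sfp with the accession as filed and its product quenches rhodamine fluorescence; 0% = enzyme reaction without inhibitor and -100% = no enzyme wells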
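Sfp 15 nM + cpd, 15 min RT; start w/ rhodamine-CoA 5 uM, BHQ-2-YbbR 12.5 uM (final); 50 mM Hepes pH 7.6, 10 mM MgCl2, 0.01% NP-40, 0.01% BSA; read 525/598 nm at 0 and 30 min.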
BAZ2B block: blocks human BAZ2B; Q9UIF8; AlphaScreen BAZ2B-H3K14Ac peptide displacement; Potency, µM (top dose mostly 114 µM), inactives show at the top dose activity change, negative = inhibition, hits mostly inhibitors; 4.4% of 360,000 active; AID 504333; also: % is scaled to controls: 0 for no effect and ±100 for the full control effect; nearly all actives have a fitted effect of over 60% in size
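Protein-peptide AlphaScreen: BAZ2B 50 nM, b-H3K14Ac 50 nM, 1x PBS pH 7.4 + 0.01% Tween-20. Preincubation 30 min RT; cpd 30 min RT (top 110 uM); beads 20 min RT, light-protected.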
Active calls of the source: *; ? = inconclusive; . = no result shown; ! = not active in a repeat; [ ] = another dose, or the depositor's remark. Most compounds without a hit are left out; they make up all but 12% or so of the library. Calls follow the shape of the dose curve; as a rule, active = well fitted curve in the direction sought with a large enough effect; inconclusive = small, poorly fitted or top-dose-only effect, or another doubt; inactive = no such curve, though single readings can be large; an effect the other way counts as inactive or inconclusive. Potency is read from the fitted curve at half-maximal effect.

SMILES	G9a inh	JMJD2A Tudor	HP1b chromo inh	PLK1 PBD inh	Sfp PPTase inh	BAZ2B block
O=C(NCC1COc2ccccc2O1)c1cccc(S(=O)(=O)N2CCCCC2)c1 (stereo unspecified)	9%[12.7 µM]	-7%	47%	3%	.	-14%
O=C(C1CCCO1)N1CCN(C(c2ccccc2)c2ccccc2)CC1 (stereo unspecified)	8.9µM*	-4%	22%	-2%	-6%	3%
CCCCn1cc2c(c1-c1ccccc1Br)c(=O)n(C)c(=O)n2C	-26%[59 µM]	?	28%	.	.	?
O=C(O)CCNc1cc2ccccc2cc1C(=O)O	?	40µM*	-21%	-12%	?	.
Cc1nc(CCNC(=O)CC2C(=O)NCCN2Cc2ccccc2F)sc1C (stereo unspecified)	45µM*	1%	-3%	-27%	-8%	-14%
O=S(=O)(O)c1ccc(NN=Cc2ccccc2O)cc1	.	100µM*	1%[57 µM]	-9%	.	.
Cc1ccc(NS(=O)(=O)c2ccc(OCC(=O)NCc3ccco3)cc2)cc1	-2%[12.7 µM]	-35%	-11%	-10%	10%	-35%
COC(Cn1c(-c2cccc(S(=O)(=O)N(C)C)c2)n[nH]c1=S)OC	10µM*	7.9µM*	0%	0%	-11%	.
CN1CCN(C(=O)C2=C[C@@H](C3CCCCC3)C[C@@H](OCCCCO)O2)CC1	?	-9%	52%	-5%	1%	-13%
N=C1/C(=C/c2ccc(OCc3ccccc3)cc2)C(=O)N=C2SC(CC(=O)N3CCOCC3)=NN12	?	?	1%	?	-4%	?
COc1cc(/C=C2/C(=O)NN(c3cccc(F)c3)C2=O)ccc1OC(=O)c1ccco1	28µM*	-25%	-9%	2.1µM*	56µM*	?
COc1ccc(OC)c(/C=C2\SC(=S)N(NS(=O)(=O)c3ccc(C)cc3)C2=O)c1	5%[2.33 µM]	50µM*	?	27µM*	11%	?
CCC(C)NC(=O)Cn1ncc2c([nH]c3ccc(C)cc32)c1=O (stereo unspecified)	0%[59 µM]	-15%	45%	.	.	5%
CCN1CCSc2ccc(C(=O)NC(C)c3ccccc3)cc21 (stereo unspecified)	-32%[59 µM]	?	27%	.	.	-39%
Cc1csc(SCC(=O)Nc2cc(S(=O)(=O)N3CCOCC3)ccc2N2CCOCC2)n1	3%[12.7 µM]	-7%	48%	3%	13%	3%
Cc1ccc(NS(=O)(=O)c2cc3c(cc2Cl)CCC(=O)N3)cc1C	.	-8%	.	.	.	.
COc1cccc(C(c2sc3nc(-c4ccco4)nn3c2O)N2CCC3(CC2)OCCO3)c1 (stereo unspecified)	?	-19%	4%	.	.	-18%
C#CCCCCCCC#CCN(C)C	28µM*	1.8µM*	?	-12%	-6%	?
CC(C)CC(=O)Nc1nnc(S(=O)(=O)N(CC(C)C)c2ccccc2)s1	18%[59 µM]	-5%	29%	.	.	?
O=C1CS/C(=N/N=C2CCCC2)N1	?	-13%	27%	-9%	-4%	79µM*
CCOc1ccc(NC(=S)N/N=C(\C)Cc2ccc(OC)cc2)cc1	?	7.1µM*	-24%	?	9%	?
COc1ccc(C(NC(=O)c2cccnc2)c2cc(Cl)c3cccnc3c2O)cc1OC (stereo unspecified)	19%[0.501 µM]	-22%	57%	-6%	-1%	?
CCOc1ccccc1NC(=O)NCCC1=CCCCC1	30%	-9%	27%	-15%	7%	-10%
O=C(C1CCCN(S(=O)(=O)c2cccc3cccnc23)C1)N1CCc2ccccc21 (stereo unspecified)	45µM*	-23%	46%	-7%	-6%	1%
Cc1cnc(CNc2nc(-c3ccccc3C)nc3ccccc23)cn1	15%[0.501 µM]	.	.	.	-17%	.
SMILES	G9a inh	JMJD2A Tudor	HP1b chromo inh	PLK1 PBD inh	Sfp PPTase inh	BAZ2B block
N#Cc1nc(Nc2ccccc2)nc(NC2CCCC2)n1	.	-7%	.	.	.	.
CC(CCc1ccccn1)(CCc1ccccn1)C(=O)c1ccccc1	.	-15%	28%	4%	.	.
CCc1cc2c(=O)c(-c3nc4ccccc4[nH]3)coc2c(CN2CCCCC2C)c1O (stereo unspecified)	.	-32%	50%	-8%	1%	-13%
Cc1cccc(N2CCN(C(=O)CN3C(=O)COc4ccc(S(=O)(=O)N5CCC(C)CC5)cc43)CC2)c1C	10%[59 µM]	-29%	14%	.	.	-17%
CN1CCN(C(=S)NC(=O)c2cccc([N+](=O)[O-])c2)CC1	-12%	-16%	22%	-1%	32µM*	5%
O=C(Nc1ccc(N2CCN(c3ccc(F)cc3)CC2)c(C(=O)O)c1)c1ccccc1F	-3%[59 µM]	?	25%	.	.	-13%
CC(=O)c1ccc2c(c1)N(CCCN1CCN(CCO)CC1)c1ccccc1S2	?	.	.	.	-9%	.
O=[N+]([O-])c1ccccc1N=Nc1ccc(O)cc1	.	50µM*	?	2%	.	.
O=C(Cc1ccccc1[N+](=O)[O-])NCCCc1ccccc1	?	?	-13%	?	9%	-1%
COc1ccccc1CNc1nc2nc(C)c(Cl)c(=O)n2[nH]1	13µM*	-14%	32%	-5%	13%	14%
Cc1cccc(NC(=O)Cn2ncc3c4ccccc4n(Cc4ccccc4)c3c2=O)c1C	-4%[59 µM]	-17%	10%	.	.	-4%
COc1ccc(N2CCN(CC(=O)c3ccc(Cl)cc3)CC2)cc1	22µM*	?	18%	-27%	-22%	?
Oc1ccc(Cl)cc1C1C=C(c2ccc3c(c2)OCO3)NC(c2ccc(C(F)(F)F)cc2)N1 (stereo unspecified)	.	-5%[57.1 µM]	7%[57 µM]	.	.	.
COc1cccc(-c2cccc(NC(=O)C3CCN(Cc4ccon4)CC3)c2)c1	43%	-14%	20%	-9%	21%	-13%
Cc1ccc2nsnc2c1NC(=O)COc1ccccc1F	56µM*	-3%	30%	-3%	12%	-19%
Fc1ccc(-c2nn3c(C4COc5ccccc5O4)nnc3s2)cc1 (stereo unspecified)	3.2µM*	?	?	21µM*	40µM*	0%
C#CCOCCOCCOCCNc1nc(N2CCN(C(=O)Cn3cc(CCO)nn3)CC2)nc(N2CCN(C(=O)[C@H]([C@@H](C)CC)n3cc(CCCN=C(N)N)nn3)CC2)n1	.	-14%	33%	2%	.	.
CC(=O)Nc1ccc(NC(=O)Cn2c(CC(=O)N3CCCC3)nc3ccccc32)cc1	-1%[59 µM]	?	?	30µM*	21%	-19%
